From PubChem BioAssay AID1851 (National Center for Advancing Translational Sciences (NCATS), 2009)
In all, about 16,000 compounds went through this assay and about 4,000 (25%) were called active. Inconclusive results (about 26%) are left out. The call rests on the fitted dose curve; in most records, active means well fitted curve in the direction sought with a large enough effect; inconclusive means small, poorly fitted or top-dose-only effect, or effect the other way; inactive means no such curve, though single readings can be large or run the other way. Only a sample is shown.

The molecules below were run against Cytochrome P450 2C9 (Homo sapiens) (UniProt P11712) (assay: Cytochrome panel assay with activity outcomes). Conditions: recombinant CYP, pro-luciferin dealkylation, luminescence, p450-cyp2c9; series mostly up to 57.1 µM; activity, negative = inhibition: at the top concentration.
Chain of Cytochrome P450 2C9 (Homo sapiens) (P11712 whole entry, looked up): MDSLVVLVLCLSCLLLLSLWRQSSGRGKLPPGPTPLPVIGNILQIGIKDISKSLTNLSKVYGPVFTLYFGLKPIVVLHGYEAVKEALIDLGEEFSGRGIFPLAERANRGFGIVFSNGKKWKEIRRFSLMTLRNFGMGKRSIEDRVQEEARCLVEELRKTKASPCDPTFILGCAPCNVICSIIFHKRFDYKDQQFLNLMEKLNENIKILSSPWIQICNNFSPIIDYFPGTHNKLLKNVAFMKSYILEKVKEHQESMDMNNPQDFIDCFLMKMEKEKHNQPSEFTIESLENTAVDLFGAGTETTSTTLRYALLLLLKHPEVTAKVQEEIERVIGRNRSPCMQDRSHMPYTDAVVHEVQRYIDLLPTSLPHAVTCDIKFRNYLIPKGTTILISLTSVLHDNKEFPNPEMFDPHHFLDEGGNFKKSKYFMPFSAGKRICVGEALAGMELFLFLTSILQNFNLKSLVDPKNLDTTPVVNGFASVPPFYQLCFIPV
On the % scale 0 is the no-effect control and ±100 the full control effect.

| Structure (SMILES) | AC50 | activity, negative = inhibition |
| --- | --- | --- |
| N#CC(CC(=O)O)=C(c1ccccc1)c1ccccc1 | – | -16.4% [at 11.4 µM] (inactive) |
| CC(Cc1ccccc1)N/C=C1\CC(=O)NC1=O (centres undefined) | – | 6.55% (inactive) |
| CCCCc1ccc(NC(=S)NCc2cccs2)cc1 | 12.6 µM (active) | – |
| CCCCCn1c(CN2CCN(c3cc(Cl)ccc3C)CC2)nc2c1c(=O)[nH]c(=O)n2C | 3.55 µM (active) | – |
| COC(=O)c1ccc(C(NC(=O)c2ccccc2)[C@]2(C)C[C@H]2C2CCCCC2)cc1 (some centres undefined) | – | -21.3% (inactive) |
| O=C(Nc1ccccc1C(=O)NCCc1ccccc1)c1ccco1 | 2.82 µM (active) | – |
| O=S(=O)(NCCNC/C=C\c1ccc(Br)cc1)c1cccc2cnccc12 | – | -8.85% (inactive) |
| CCCNC(=O)Cn1cnc2sc(C(=O)Nc3ccc4c(c3)OCO4)c(C)c2c1=O | 1.12 µM (active) | – |
| CN(C)c1nc(-c2ccoc2)nc2ccccc12 | – | 21.3% [at 2.29 µM] (inactive) |
| O=C(c1n[nH]c(=O)c2ccccc12)N1CCN(C2c3ccccc3-c3ccccc32)CC1 | 2.82 µM (active) | – |
| COc1cc(CNC(=O)CCCC/C=C\C(C)C)ccc1O | 2 µM (active) | – |
| COCCn1c(=O)c(-c2cccc(Cl)c2)nc2cncnc21 | – | -28.7% (inactive) |
| Cn1cccc1C(=O)N1CCC2(CC1)CN(c1ccccn1)C2 | – | 3.16% (inactive) |
| O=c1c(-c2cc(F)cc(F)c2)nc2cnc(N3CCOCC3)nc2n1C1CC1 | – | 9.41% (inactive) |
| O=C(COc1ccccc1Cl)NC(=S)Nc1cccc(NC(=O)c2ccccc2Cl)c1 | 0.794 µM (active) | – |
| Cc1nc(Cl)c(C#N)cc1-c1ccccc1 | 10 µM (active) | – |
| COc1ccc(C(=O)CCN(C)C)c2ccccc12 | 3.98 µM (active) | – |
| COc1ccccc1C(c1nnnn1C(C)(C)C)N1CCN(Cc2ccncc2)CC1 (centres undefined) | 0.631 µM (active) | – |
| Clc1cccc(C=NC=Nc2cccc(Cl)c2)c1 | – | -9.46% (inactive) |
| O=C(CCc1nc(-c2ccccc2)c(-c2ccccc2)o1)OCc1ccc(Cl)cc1 | 22.4 µM (active) | – |
| COc1ccc(Cc2ccccc2C(=O)O)c2ccccc12 | 3.98 µM (active) | – |
| Cc1ccc(C)c(-n2c(CNC(=O)c3ccco3)nnc2SCC(=O)N2CCc3ccccc32)c1 | – | -21.7% (inactive) |
| Nc1nonc1-c1noc(CCCN2C(=O)c3ccccc3C2=O)n1 | – | -29.3% (inactive) |
| Cc1ccc(CNCC(O)(c2ccc(F)cc2)c2ccc(F)cc2)cc1 | 25.1 µM (active) | – |
| Cc1occc1C(=O)NNC(=O)Cc1ccccc1 | – | -8.8% (inactive) |
| Brc1cc2c(cc1/C=N/Nc1nc(N3CCCC3)nc(N3CCOCC3)n1)OCO2 | 7.08 µM (active) | – |

| Structure (SMILES) | AC50 | activity, negative = inhibition |
| --- | --- | --- |
| c1ccc(-c2ccc(C3=Nn4c(Cn5nnc6ccccc65)nnc4SC3)cc2)cc1 | 12.6 µM (active) | – |
| Cc1nn2c3c(cnc2c1-c1ccccc1)C(=O)CC(c1ccccc1)C3 (centres undefined) | 10 µM (active) | – |
| CC(C)NC(=O)CC(=O)N/N=C/c1ccc(F)cc1 | – | -8.73% (inactive) |
| CCOC(=O)C1=C(O)C(=O)N(Cc2ccccc2)C1 | 3.98 µM (active) | – |
| N#Cc1ccc(CN2CCC3(CC2)CCN(C(=O)c2ccncc2)CC3)cc1 | – | -1.7% (inactive) |
| O=c1ccc(NS(=O)(=O)c2ccc(Cl)cc2)cn1Cc1ccc(Cl)c(Cl)c1 | 1.78 µM (active) | – |
| c1csc(CNc2ccnc(-c3ccc4c(c3)OCO4)n2)c1 | – | -22.4% [at 2.29 µM] (inactive) |
| O=C(COC(=O)COc1ccccc1)Nc1ccc(OC(F)(F)F)cc1 | inactive | – |
| Cc1cc(C)n2c(SCC(=O)N(C)C3CCS(=O)(=O)C3)nnc2n1 (centres undefined) | – | -6.22% (inactive) |
| C=CCCCCCCCCC(=O)Nc1c[nH]c(=O)[nH]c1=O | – | -17.1% (inactive) |
| CC(C)(C)c1ccc(O)c(CN(Cc2cc(C(C)(C)C)ccc2O)C2CCCCC2)c1 | – | -4.75% [at 11.4 µM] (inactive) |
| Cc1ccc(NC(=O)c2cc(N3C(=O)C4CC=CCC4C3=O)ccc2N2CCOCC2)cc1Cl (centres undefined) | 11.2 µM (active) | – |
| CCNc1ncc2nc(-c3cn(C)c4ccccc34)c(=O)n(Cc3cccs3)c2n1 | 20 µM (active) | – |
| O=c1c(-c2cccc(F)c2)nc2cncnc2n1C1CC1 | – | -5.69% (inactive) |
| O=S(=O)(c1ccc(Cl)cc1)c1cnc(-c2cccnc2)nc1-c1ccccc1 | – | -6.19% (inactive) |
| CC(=O)Nc1ccc2c(c1)OCCO2 | – | -11.3% (inactive) |
| CCC(C)NC(=O)C1CCN(C(=O)c2ccccc2)CC1 (centres undefined) | – | -9.04% (inactive) |
| COc1cccc(OC)c1C(=O)Nc1cc(C)on1 | – | -22% (inactive) |
| Cn1c(SC2CCCCC2=O)nnc1-c1ccncc1 (centres undefined) | – | -27.1% (inactive) |
| COc1cc(-c2nnc(SC/C=C/c3ccccc3)n2N)cc(OC)c1OC | – | -22.9% (inactive) |
| CCn1c(SCC(=O)N2CCN(S(=O)(=O)c3ccccc3)CC2)nnc1-c1cccs1 | – | -37.8% (inactive) |
| COCCn1c(=O)c(-c2ccccc2)nc2cnc(N(C)C)nc21 | 20 µM (active) | – |
| CCNc1ncc2nc(-c3ccccc3)c(=O)n(C3CC3)c2n1 | inactive | – |
| S=C1SCN(CCN2CCOCC2)CN1Cc1ccccc1 | 12.6 µM (active) | – |
| C1CCc2c(nc3nnnn3c2NC2CCCC2)C1 | inactive | – |
| CC(=O)c1cccc(NC(=O)Oc2ccccc2)c1 | – | -21.4% (inactive) |

| Structure (SMILES) | AC50 | activity, negative = inhibition |
| --- | --- | --- |
| O=C(O)[C@@H](c1ccccc1)[C@@H](C(=O)O)c1ccccc1 | – | 0.327% [at 11.4 µM] (inactive) |
| C[C@H](O)C(=O)C1=Nc2c(nc(N)[nH]c2=O)NC1 | – | 15.9% (inactive) |
| Cc1cc(O)c(C(C)C)cc1NC(=O)Nc1cccc2ccccc12 | – | -7.14% [at 11.4 µM] (inactive) |
| Cc1nc2cnc(Nc3ccccc3)nc2n(Cc2cccs2)c1=O | – | -13% (inactive) |
| Cc1ccc(C(=O)Nc2cc(Cl)ccc2OC(=O)c2ccc(C)cc2)cc1 | 14.1 µM (active) | – |
| COc1ccc(C2C(C#N)=C(N)N(Nc3ccccc3)C3=C2C(=O)CC(C)(C)C3)cc1C (centres undefined) | 1.58 µM (active) | – |
| Cc1cccc(N2CCN(CC(=O)Nc3ccc(-n4cnnn4)cc3)CC2)c1C | – | -11.3% (inactive) |
| CCCCN1C(=O)CCC(C(=O)O)C1c1ccccc1 (centres undefined) | – | 0.737% (inactive) |
| Cc1ccc(OC(=O)c2ccc(N3CCOCC3)c([N+](=O)[O-])c2)cc1 | 14.1 µM (active) | – |
| COc1ccccc1CN1CC[C@@]2(CCCN(C(=O)c3ccco3)C2)C1 | – | 5.94% (inactive) |
| COc1cccc(Cn2c(=O)c(-c3ccccc3)nc3cnc(OC)nc32)c1 | 12.6 µM (active) | – |
| Cn1cccc1C(=O)N1CCC2(CCCN(c3ccccc3)C2)CC1 | 15.8 µM (active) | – |
| CN(C)c1ncc2nc(-c3ccccc3)c(=O)n(CCC#N)c2n1 | – | -14.9% (inactive) |
| O=[N+]([O-])c1cccc(-c2nc(-c3cccs3)c(-c3cccs3)[nH]2)c1 | 1.58 µM (active) | – |
| COc1ccccc1-c1nc(N2CCOCC2)c2ccccc2n1 | – | 8.77% [at 2.29 µM] (inactive) |
| Cn1c(=O)c2[nH]c(CSCc3ccccc3)nc2n(C)c1=O | – | -13.3% [at 11.4 µM] (inactive) |
| O=C(Nc1cccc(-c2nc3ncccc3o2)c1)c1sc2cc(Cl)ccc2c1Cl | inactive | – |
| CC(C)(C)NC(=O)CN(Cc1cccs1)C(=O)CCC(=O)Nc1nccs1 | – | -15.4% (inactive) |
| Cn1ccnc1SCC(=O)Nc1sccc1C#N | 8.91 µM (active) | – |
| COn1c(SCc2ccc(C)cc2C)nc2ccccc2c1=O | 0.282 µM (active) | – |
| CC(Sc1nc(-c2ccccc2)cc(C(F)(F)F)n1)C(=O)N1CCCCC1 (centres undefined) | 8.91 µM (active) | – |
| COc1ccc(NC(=O)NCc2cccn2C)c(OC)c1 | – | 2.26% (inactive) |
| CC(C)(CC(=O)Nc1ccccc1)C(=O)O | – | 4.33% [at 11.4 µM] (inactive) |
| Cc1noc(C)c1C(=O)N1CCC2(CC1)CN(c1ncccn1)C2 | – | 0.629% (inactive) |
| Cc1c2c(nc3ccccc13)-c1cccc(=O)n1C2 | – | -16.3% (inactive) |
| COc1ccc(Oc2ncc3ncc(=O)n(Cc4cccs4)c3n2)cc1 | 15.8 µM (active) | – |

| Structure (SMILES) | AC50 | activity, negative = inhibition |
| --- | --- | --- |
| O=C(NCCN1CCOCC1)c1ccc2ccccc2c1 | – | 0.564% (inactive) |
| COc1cc2c(cc1OC)-c1cc3ccc(OC)c(OC)c3c[n+]1CC2 | – | -16.3% [at 25.6 µM] (inactive) |
| Clc1ccc(COc2ccccn2)cc1Cl | – | -2.18% (inactive) |
| Cc1ccc(S(=O)(=O)N[C@H]2COC(=O)[C@@H](C)COC(=O)[C@H](C)NC(=O)C/C=C\[C@H]2C)cc1 | – | 10.1% [at 11.4 µM] (inactive) |
| CCOc1cc(/C=C2/NC(=O)N(CC(=O)Nc3cccc(C)c3)C2=O)ccc1OC | – | -14.1% (inactive) |
| Cc1cccc(NC(=O)CSc2nc3nc(C)cc(C)c3c(=O)[nH]2)c1 | 7.94 µM (active) | – |
| COc1ccc(-c2ccc3c(n2)CCCN3C[C@H](O)CN2CCCc3nc(C)c(C)cc32)cc1 | 3.98 µM (active) | – |
| CCN(CCO)C[C@H]1CCC[C@H]2CCCC[C@@H]21 | – | 1.06% [at 11.4 µM] (inactive) |
| O=C(c1cc(C(F)(F)F)cc(C(F)(F)F)c1)N1CCC[C@@]2(CCN(c3ccccn3)C2)C1 | – | -4.83% (inactive) |
| COc1ccc(C[N+](C)(C)N)cc1OC | – | 13.9% [at 11.4 µM] (inactive) |
| COc1cccc(-c2ccc3ncnc(NC4CCNCC4)c3c2)c1 | – | 19.4% [at 2.29 µM] (inactive) |
| CC(=O)NNc1cccc(Cl)n1 | – | -15.4% (inactive) |
| CC(=O)Nc1ccc(N2CCCCC2)cc1 | – | -0.405% (inactive) |
| O=C1Cc2c([nH]c3ccc(Br)cc23)-c2ccccc2N1 | – | -8.75% (inactive) |
| O=C1CCCc2ccccc2N1Cc1cccc(Cl)c1 | 5.01 µM (active) | – |
| N#CC(c1ccccn1)(c1ncc(C(F)(F)F)cc1Cl)N1CCOCC1 (centres undefined) | – | -15.8% (inactive) |
| CCc1ccc(C2=Nn3c(nnc3-c3cccs3)SC2)cc1 | 7.08 µM (active) | – |
| COc1cccc(-c2nc(NCCc3c[nH]c4ccc(OC)cc34)c3ccccc3n2)c1 | 0.794 µM (active) | – |
| CCCCC1(C)Nc2ccccc2-c2nc3ccccc3n21 (centres undefined) | 12.6 µM (active) | – |
| COc1ccc2c3c([nH]c2c1)[C@H]1C[C@@H]2[C@@H](C[C@@H](O)[C@H](OC)[C@H]2C(=O)O)CN1CC3 | – | 4.43% [at 11.4 µM] (inactive) |
| CN(C)c1ncc2nc(-c3cccc(C#N)c3)c(=O)n(C[C@H]3CCCO3)c2n1 | – | -10.1% (inactive) |
| Cc1cccc(NC(=O)N(Cc2nc3ccccc3c(=O)[nH]2)C2CCCC2)c1 | 5.62 µM (active) | – |
| CN(C)c1ccc(-c2ccc3ncnc(N4CCNCC4)c3c2)cc1 | – | 6% [at 2.29 µM] (inactive) |
| Cc1ccccc1NC(=O)/C(=C/c1ccccc1)c1ccccc1 | 7.94 µM (active) | – |
| O=S(=O)(c1ccccc1)N1CCC2(CC1)CN(C(c1ccccc1)c1ccccc1)C2 | 1 µM (active) | – |
| O=C1C(=O)N(Cc2ccc(Cl)c(Cl)c2)c2ccccc21 | – | 1% (inactive) |
